Each structure is given as a SMILES string. Inconclusive results are not listed. Entries that show only a call come without a potency. The source made the active and inactive calls. The call rests on the fitted dose curve; in most records, active means well fitted inhibition curve with a large enough effect; inconclusive means small, poorly fitted or top-dose-only effect; inactive means flat fitted curve, though single readings scatter.

The experiment deals with Calcium and integrin-binding protein 1 (Homo sapiens) (UniProt Q99828). The experiment can be described thus: Primary qHTS for Identification of Calcium Integrin Binding Protein 1 (CIB1) Competitor (AID 1508620). Further: top concentration of the series differs between compounds. The conditions noted are these: CIB1-GST / FITC-alphaIIb peptide fluorescence polarization; series mostly up to 114 µM. The essentials: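 Fluorescence polarization competition: GST-tagged CIB1 (1 uM final) preincubated with compound 15 min at room temperature, then FITC-labelled alphaIIb peptide (100 nM final) added. After 15 min at room temperature, polarization read at Ex 480/Em 540.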
Chain of Calcium and integrin-binding protein 1 (Homo sapiens) (Q99828 whole entry, looked up): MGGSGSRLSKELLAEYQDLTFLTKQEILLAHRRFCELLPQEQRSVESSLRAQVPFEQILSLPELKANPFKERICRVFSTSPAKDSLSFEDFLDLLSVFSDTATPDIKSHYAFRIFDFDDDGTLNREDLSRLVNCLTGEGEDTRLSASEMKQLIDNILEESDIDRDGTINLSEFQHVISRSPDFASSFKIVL
Background: Quantitative high-throughput screening tests each substance at several concentrations.
`C/C=C/c1cc(OC)c2c(c1)[C@@H](C)[C@@H](c1ccc(O)c(OC)c1)O2`: the Potency entry is “inactive”.
Turning to `CN1CCN(Cc2ccc(-c3cnc4[nH]cc(-c5ccc6[nH]ccc6c5)c4c3)cc2)CC1`, the Potency result was “inactive”.
For `O=C1CCC=CC1(O)C(=O)OCc1ccccc1O[C@@H]1O[C@H](CO)[C@@H](O)[C@H](O)[C@H]1O` (stereo partly specified), the Potency result was “inactive”.
Then `COc1ccc2[nH]c3c(-c4cccc5ccccc45)nccc3c2c1`, with “inactive”; and `OCC(CO[C@@H]1O[C@H](CO)[C@@H](O)[C@H](O)[C@H]1O)c1ccc2c(c1)OCO2` (stereo partly specified), with “inactive”; and `C=C1[C@@H]2CC[C@@H]3[C@@](CCC4C(C(=O)O)(C(=O)O)C[C@@H](O[C@@H]5O[C@H](CO)[C@@H](O)[C@H](O)[C@H]5OC(=O)CC(C)C)C[C@]43C)(C2)[C@H]1O` (stereo partly specified), with “inactive”.
To `Cc1ccccc1C#Cc1ccc(CCC(=O)O)cc1` belongs “inactive”; to `CO[C@H]1C[C@@H]2CC[C@@H](C)[C@@](O)(O2)C(=O)C(=O)N2CCCC[C@H]2C(=O)O[C@H]([C@H](C)C[C@H]2CC[C@@H](OP(C)(C)=O)[C@H](OC)C2)CC(=O)[C@H](C)/C=C(\C)[C@@H](O)[C@@H](OC)C(=O)[C@H](C)C[C@H](C)/C=C/C=C/C=C/1C`, “inactive”; to `C=C1C[C@]23C[C@H]1CC[C@H]2[C@@]1(C)CCC[C@@]2(C)C(=O)O[C@@H]([C@@H]3O)[C@@H]12`, “inactive”.
Turning to `CC1=CC(=O)CC(C)(C)[C@@]1(O)CC[C@@H](C)O[C@@H]1O[C@H](CO)[C@@H](O)[C@H](O)[C@H]1O`, the Potency result is “inactive”.
To `COc1ccc(-c2cnc3ccc(NCc4ccc(S(N)(=O)=O)cc4)nn23)cc1OC` belongs “inactive”.
